Screens (PubChem BioAssay)
3CLpro inhibitor – SARS-CoV 3CLpro protease inhibition; inhibition, % at 6 µM; recombinant SARS-CoV 3CLpro, quenched FRET peptide cleavage; hit rate 0.14% among 290,000; P0C6X7; in the data active means inhibition above about 12%
VHR inh abs – inhibitors of human VHR1 phosphatase (DUSP3). P51452. recombinant VHR phosphatase, pNPP absorbance. inhibition, % at 13.3 µM. hit rate 0.52% among 290,000. AID 1654; in the data active means inhibition above about 50%
Target sequence (P51452 whole entry, looked up): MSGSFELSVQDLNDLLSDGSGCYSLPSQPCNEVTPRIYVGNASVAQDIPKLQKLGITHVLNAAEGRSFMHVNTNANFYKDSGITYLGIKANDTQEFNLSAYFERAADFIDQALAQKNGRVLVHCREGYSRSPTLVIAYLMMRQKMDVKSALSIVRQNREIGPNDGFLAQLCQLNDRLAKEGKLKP
CCHF vOTU inh – blocks the CCHF virus ovarian tumor domain protease | hit rate 0.55% among 370,000 | AID 651958 | inhibition, % at 11.5 µM | CCHFV vOTU protease, Pep-AMC fluorescence; in the data active means inhibition above about 30%
Mtb hypoxia inh – inhibitors of hypoxia-regulated fluorescent reporter in Mycobacterium tuberculosis | M. tuberculosis hypoxia-regulated fluorescent reporter, fluorescence | AID 1159583 | fluorescence inhibition, % (test concentration not listed) | hit rate 0.1% among 300,000; in the data active means fluorescence inhibition mostly above about 23%, no sharp cut-off; inactive means mostly below about 17%
SSB-PriA inh – K. pneumoniae PriA-SSBct interaction inhibition; inhibition, % at 33 µM; hit rate 0.6% among 430,000; AlphaScreen SSBct-PriA binding, biotinylated peptide; in the data active means inhibition mostly above about 37%, no sharp cut-off; inactive means mostly below about 20%
Large screens that a line does not name were inactive. An excerpt weighted towards active compounds, which were near 1.3% of everything screened.

COc1ccc(NC(=O)CSc2n[nH]c(-c3ccccn3)n2)cc1	SSB-PriA inh 67
CC1CCCC(C)N1CC(O)COCC1COc2ccccc2O1 (stereo not given)	VHR inh abs 55 (no result: Mtb hypoxia inh)
c1ccc2c(c1)oc1c(NCCCn3ccnc3)ncnc12	VHR inh abs 55
CC(=O)N(N=C1Sc2ccccc2C1=O)c1ccc(C)cc1C	none (no result: 3CLpro inhibitor, VHR inh abs, CCHF vOTU inh, Mtb hypoxia inh)
c1cnc2c(c1)c1nccnc1c1cccnc12	SSB-PriA inh 114 (no result: 3CLpro inhibitor, VHR inh abs, CCHF vOTU inh, Mtb hypoxia inh)
OC(CNCc1ccccc1)CN1c2ccccc2Sc2ccccc21 (stereo not given)	none (no result: 3CLpro inhibitor, VHR inh abs, CCHF vOTU inh, Mtb hypoxia inh)
c1ccc(-c2c(-c3ccccc3)n(Cc3ccco3)c3ncnc(NCCCn4ccnc4)c23)cc1	SSB-PriA inh 52
CC(C)CC(NC(N)=O)C(=O)Nc1ccc(Cl)c(Cl)c1 (stereo not given)	VHR inh abs 51
CCc1cccc(NC(=O)NCCNc2cc(Nc3ccccn3)nc(C)n2)c1	none (no result: 3CLpro inhibitor, VHR inh abs, CCHF vOTU inh, Mtb hypoxia inh)
Cc1ccc(NC(=O)NCCn2ccnc2-c2ncccn2)cc1C	SSB-PriA inh 97 (no result: 3CLpro inhibitor, VHR inh abs, CCHF vOTU inh, Mtb hypoxia inh)
CC(=O)c1ccc(N2CCN(C(=O)C3CCC3)CC2)cc1	none
O=C(Cc1noc2ccccc12)Nc1cccc(-c2csc(-c3ccccc3)n2)c1	none (no result: 3CLpro inhibitor, VHR inh abs, CCHF vOTU inh, Mtb hypoxia inh)
CCOc1ccccc1NC(=O)C(=O)Nc1ccc2c(c1)N(S(=O)(=O)c1ccc(C)cc1)CCC2	none (no result: 3CLpro inhibitor, VHR inh abs, CCHF vOTU inh, Mtb hypoxia inh)
O=C(CSc1n[nH]c(-c2ccccn2)n1)Nc1ccccc1	SSB-PriA inh 82
COc1cccc(NC(=O)NCCn2ccnc2-c2ccccn2)c1	none (no result: 3CLpro inhibitor, VHR inh abs, CCHF vOTU inh, Mtb hypoxia inh)
CC1CC1C(=O)Nc1nc(-c2ccccn2)cs1 (stereo not given)	SSB-PriA inh 60 (no result: Mtb hypoxia inh)
O=C(Nc1nc(-c2ccccn2)cs1)C1COc2ccccc2O1 (stereo not given)	SSB-PriA inh 71
CCOCC(=O)NCC(Cc1cccc(F)c1)n1cccc1 (stereo not given)	none (no result: 3CLpro inhibitor, VHR inh abs, CCHF vOTU inh, Mtb hypoxia inh)
Nc1nn(S(=O)(=O)c2cccc3nsnc23)cc1-c1ccc(Br)cc1	SSB-PriA inh 42 (no result: Mtb hypoxia inh)
O=C(NC1CCN(C(=O)Nc2ccccc2)CC1)C1CCCCC1	VHR inh abs 52
O=C(NCCn1ccnc1-c1ncccn1)Nc1c(F)cccc1F	SSB-PriA inh 86 (no result: 3CLpro inhibitor, VHR inh abs, CCHF vOTU inh, Mtb hypoxia inh)
O=c1[nH][nH]c(=O)c2ncccc12	SSB-PriA inh 61 (no result: 3CLpro inhibitor, VHR inh abs, CCHF vOTU inh, Mtb hypoxia inh)
O=C(CN1CC(=O)Oc2ccccc21)OCC(=O)c1ccc(Cl)cc1	none (no result: 3CLpro inhibitor, VHR inh abs, CCHF vOTU inh, Mtb hypoxia inh)
O=C(Nc1nc(-c2ccccn2)cs1)C1CC1c1ccco1 (stereo not given)	SSB-PriA inh 99 (no result: 3CLpro inhibitor, VHR inh abs, CCHF vOTU inh, Mtb hypoxia inh)
O=C(CN1CCN(c2ccccn2)CC1)Nc1ccccc1F	VHR inh abs 57
O=C1NC(=NN=Cc2ccc3ncccc3c2)SC1Cc1ccc(SC(F)F)cc1 (stereo not given)	none (no result: 3CLpro inhibitor, VHR inh abs, CCHF vOTU inh, Mtb hypoxia inh)
O=C(CSc1n[nH]c(-c2ccccn2)n1)Nc1ccccc1F	SSB-PriA inh 50
Cc1ccc(CC(=O)Nc2nccs2)cc1C	VHR inh abs 58
Cn1c(=O)cc(Nc2ccccc2)[nH]c1=O	none
COc1cccc(/C=C2\CCn3c2nc(=O)c2ccccc23)c1O	none (no result: 3CLpro inhibitor, VHR inh abs, CCHF vOTU inh, Mtb hypoxia inh)
CC(=O)NC1C(=O)N(CCN2CCOCC2)c2ccc(Cl)cc21 (stereo not given)	3CLpro inhibitor 13 (no result: Mtb hypoxia inh)
Cn1ccnc1SCC1CCN(S(=O)(=O)c2ccc3c(c2)CCCC3)CC1	SSB-PriA inh 63 (no result: 3CLpro inhibitor, VHR inh abs, CCHF vOTU inh, Mtb hypoxia inh)
Cc1ccc(-c2cn(S(=O)(=O)c3cccc4nsnc34)nc2N)cc1	none (no result: Mtb hypoxia inh)
CS(=O)(=O)c1ccc2nc(NC(=O)c3cccn(OCc4ccccc4F)c3=O)sc2c1	none (no result: 3CLpro inhibitor, VHR inh abs, CCHF vOTU inh, Mtb hypoxia inh)
Cc1ccc(-c2ccc(=O)n(CCCC(=O)N3c4ccccc4CC3C)n2)cc1 (stereo not given)	none (no result: 3CLpro inhibitor, VHR inh abs, CCHF vOTU inh, Mtb hypoxia inh)
CCCCn1c(NC(=O)c2ccco2)c(S(=O)(=O)c2ccc(C)cc2)c2nc3ccccc3nc21	none
COc1ccccc1Nc1nnc(C)c(=O)[nH]1	none
O=C(CN1CC(=O)Oc2ccccc21)OCC(=O)c1cccc(Br)c1	SSB-PriA inh 77 (no result: CCHF vOTU inh, Mtb hypoxia inh)
Cn1ccnc1SCC1CCN(S(=O)(=O)c2ccc(C(F)(F)F)cc2)CC1	none (no result: 3CLpro inhibitor, VHR inh abs, CCHF vOTU inh, Mtb hypoxia inh)
O=C(C1CC1)N1CCN(c2ccc(O)cc2)CC1	VHR inh abs 56
O=C(CN1CC(=O)Oc2ccccc21)OCC(=O)c1ccccc1	SSB-PriA inh 92
CC(=O)NC1C(=O)N(CCN2CCOCC2)c2ccc(C)cc21 (stereo not given)	3CLpro inhibitor 54 (no result: CCHF vOTU inh)
Cc1c(C)c2cccnc2c2ncccc12	SSB-PriA inh 99 (not shown: 3CLpro inhibitor, VHR inh abs, CCHF vOTU inh, Mtb hypoxia inh)
COc1ccccc1NC(=O)CSc1n[nH]c(-c2ccccn2)n1	SSB-PriA inh 77
O=c1cccc2ccc3ccc[nH]c3c12	none (no result: 3CLpro inhibitor, VHR inh abs, CCHF vOTU inh, Mtb hypoxia inh)
Cc1cccc(-c2nnc(SCC(=O)Nc3ccc(OCc4ccccc4)cc3)n2Cc2ccco2)c1	none (no result: 3CLpro inhibitor, VHR inh abs, Mtb hypoxia inh, SSB-PriA inh)
Cc1nc(NCCCn2ccnc2)c2oc3ccccc3c2n1	none
Cc1ccc(OCC(=O)Nc2ccc(S(=O)(=O)Nc3ccccn3)cc2)c(C)c1	VHR inh abs 56
